Compound in this experiment: CN[C@@H]1C[C@H]2O[C@@](C)([C@@H]1OC)n1c3ccccc3c3c4c(c5c6ccccc6n2c5c31)C(=O)NC4 [staurosporine]
Put plainly: log2 fold change of tryptic peptide abundance, ligand vs vehicle (limited proteolysis) (log2 ratio); higher = more trypsin-susceptible (destabilized). The conditions noted are these: ligand concentration: 20 uM; sample: K562 cleared lysate; digestion: 4 min, 22 C (HT-PELSA RT4min, Orbitrap Astral).
Chain of UniProt Q2VIR3 (Q2VIR3 whole entry): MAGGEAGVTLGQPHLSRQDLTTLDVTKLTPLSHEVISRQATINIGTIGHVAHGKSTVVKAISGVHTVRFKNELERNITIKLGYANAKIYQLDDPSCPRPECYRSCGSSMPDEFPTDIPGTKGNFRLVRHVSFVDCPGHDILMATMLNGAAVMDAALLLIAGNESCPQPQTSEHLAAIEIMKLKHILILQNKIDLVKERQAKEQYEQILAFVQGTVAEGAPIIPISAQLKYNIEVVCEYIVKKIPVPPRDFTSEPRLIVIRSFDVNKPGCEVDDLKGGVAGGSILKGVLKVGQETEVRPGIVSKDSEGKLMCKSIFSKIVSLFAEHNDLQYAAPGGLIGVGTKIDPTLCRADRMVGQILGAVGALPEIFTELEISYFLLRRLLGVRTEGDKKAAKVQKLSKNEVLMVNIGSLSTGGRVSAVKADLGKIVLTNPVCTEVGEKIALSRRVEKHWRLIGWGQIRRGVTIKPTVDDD
Chain of UniProt P27708 (P27708 whole entry): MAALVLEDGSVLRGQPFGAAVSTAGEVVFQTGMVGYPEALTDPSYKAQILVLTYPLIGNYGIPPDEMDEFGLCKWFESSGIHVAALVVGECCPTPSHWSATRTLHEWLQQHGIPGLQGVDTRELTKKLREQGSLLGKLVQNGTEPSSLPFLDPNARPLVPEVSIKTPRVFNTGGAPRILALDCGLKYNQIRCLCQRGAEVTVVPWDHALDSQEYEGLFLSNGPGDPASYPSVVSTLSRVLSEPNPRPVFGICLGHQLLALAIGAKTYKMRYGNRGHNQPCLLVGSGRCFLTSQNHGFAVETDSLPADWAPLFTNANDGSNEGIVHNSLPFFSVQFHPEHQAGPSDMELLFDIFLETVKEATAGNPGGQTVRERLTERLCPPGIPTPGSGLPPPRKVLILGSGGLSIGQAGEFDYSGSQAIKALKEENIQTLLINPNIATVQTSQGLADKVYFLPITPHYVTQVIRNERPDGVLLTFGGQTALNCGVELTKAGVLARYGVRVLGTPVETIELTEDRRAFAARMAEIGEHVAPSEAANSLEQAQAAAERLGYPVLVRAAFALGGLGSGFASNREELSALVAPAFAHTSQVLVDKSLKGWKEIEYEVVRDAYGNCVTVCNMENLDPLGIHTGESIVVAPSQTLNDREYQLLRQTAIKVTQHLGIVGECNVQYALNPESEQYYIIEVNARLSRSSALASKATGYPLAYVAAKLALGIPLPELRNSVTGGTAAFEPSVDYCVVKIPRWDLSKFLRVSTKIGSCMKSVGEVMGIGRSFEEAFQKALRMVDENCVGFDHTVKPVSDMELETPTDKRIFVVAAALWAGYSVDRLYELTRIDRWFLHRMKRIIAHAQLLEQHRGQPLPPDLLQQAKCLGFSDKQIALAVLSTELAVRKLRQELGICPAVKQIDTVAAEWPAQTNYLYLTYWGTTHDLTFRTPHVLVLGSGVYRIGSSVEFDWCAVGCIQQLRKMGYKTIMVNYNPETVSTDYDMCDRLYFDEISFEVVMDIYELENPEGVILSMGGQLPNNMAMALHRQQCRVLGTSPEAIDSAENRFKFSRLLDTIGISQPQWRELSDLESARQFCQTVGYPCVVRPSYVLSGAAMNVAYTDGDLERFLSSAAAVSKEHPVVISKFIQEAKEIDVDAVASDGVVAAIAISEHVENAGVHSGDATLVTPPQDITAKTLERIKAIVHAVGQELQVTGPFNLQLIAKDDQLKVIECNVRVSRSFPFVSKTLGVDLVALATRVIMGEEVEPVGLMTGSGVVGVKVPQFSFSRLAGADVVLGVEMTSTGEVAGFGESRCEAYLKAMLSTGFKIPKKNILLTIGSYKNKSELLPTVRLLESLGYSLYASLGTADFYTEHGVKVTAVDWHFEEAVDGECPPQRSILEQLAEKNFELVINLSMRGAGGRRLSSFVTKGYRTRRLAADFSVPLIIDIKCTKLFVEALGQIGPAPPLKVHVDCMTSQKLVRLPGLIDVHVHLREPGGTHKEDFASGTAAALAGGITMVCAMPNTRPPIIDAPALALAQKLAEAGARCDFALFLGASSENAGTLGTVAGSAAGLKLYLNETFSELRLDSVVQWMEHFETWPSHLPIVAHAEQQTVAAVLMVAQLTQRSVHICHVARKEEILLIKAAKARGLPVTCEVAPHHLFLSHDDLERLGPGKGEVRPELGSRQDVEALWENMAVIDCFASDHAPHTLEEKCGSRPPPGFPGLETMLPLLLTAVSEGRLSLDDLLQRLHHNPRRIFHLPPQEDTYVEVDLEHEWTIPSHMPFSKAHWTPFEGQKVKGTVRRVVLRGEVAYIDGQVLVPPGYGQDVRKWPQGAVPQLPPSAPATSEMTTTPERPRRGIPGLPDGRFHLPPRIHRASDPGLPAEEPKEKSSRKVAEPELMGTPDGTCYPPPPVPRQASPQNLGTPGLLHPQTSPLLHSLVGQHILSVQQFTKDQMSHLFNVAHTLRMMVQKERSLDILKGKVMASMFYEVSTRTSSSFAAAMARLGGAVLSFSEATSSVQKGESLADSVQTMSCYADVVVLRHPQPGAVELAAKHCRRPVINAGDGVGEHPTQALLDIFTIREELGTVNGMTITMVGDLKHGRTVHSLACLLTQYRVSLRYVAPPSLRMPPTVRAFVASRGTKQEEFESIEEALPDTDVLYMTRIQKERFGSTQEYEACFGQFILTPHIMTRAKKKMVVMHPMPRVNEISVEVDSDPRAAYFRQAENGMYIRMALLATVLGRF
Chain of UniProt Q9NSY1 (Q9NSY1 whole entry, looked up): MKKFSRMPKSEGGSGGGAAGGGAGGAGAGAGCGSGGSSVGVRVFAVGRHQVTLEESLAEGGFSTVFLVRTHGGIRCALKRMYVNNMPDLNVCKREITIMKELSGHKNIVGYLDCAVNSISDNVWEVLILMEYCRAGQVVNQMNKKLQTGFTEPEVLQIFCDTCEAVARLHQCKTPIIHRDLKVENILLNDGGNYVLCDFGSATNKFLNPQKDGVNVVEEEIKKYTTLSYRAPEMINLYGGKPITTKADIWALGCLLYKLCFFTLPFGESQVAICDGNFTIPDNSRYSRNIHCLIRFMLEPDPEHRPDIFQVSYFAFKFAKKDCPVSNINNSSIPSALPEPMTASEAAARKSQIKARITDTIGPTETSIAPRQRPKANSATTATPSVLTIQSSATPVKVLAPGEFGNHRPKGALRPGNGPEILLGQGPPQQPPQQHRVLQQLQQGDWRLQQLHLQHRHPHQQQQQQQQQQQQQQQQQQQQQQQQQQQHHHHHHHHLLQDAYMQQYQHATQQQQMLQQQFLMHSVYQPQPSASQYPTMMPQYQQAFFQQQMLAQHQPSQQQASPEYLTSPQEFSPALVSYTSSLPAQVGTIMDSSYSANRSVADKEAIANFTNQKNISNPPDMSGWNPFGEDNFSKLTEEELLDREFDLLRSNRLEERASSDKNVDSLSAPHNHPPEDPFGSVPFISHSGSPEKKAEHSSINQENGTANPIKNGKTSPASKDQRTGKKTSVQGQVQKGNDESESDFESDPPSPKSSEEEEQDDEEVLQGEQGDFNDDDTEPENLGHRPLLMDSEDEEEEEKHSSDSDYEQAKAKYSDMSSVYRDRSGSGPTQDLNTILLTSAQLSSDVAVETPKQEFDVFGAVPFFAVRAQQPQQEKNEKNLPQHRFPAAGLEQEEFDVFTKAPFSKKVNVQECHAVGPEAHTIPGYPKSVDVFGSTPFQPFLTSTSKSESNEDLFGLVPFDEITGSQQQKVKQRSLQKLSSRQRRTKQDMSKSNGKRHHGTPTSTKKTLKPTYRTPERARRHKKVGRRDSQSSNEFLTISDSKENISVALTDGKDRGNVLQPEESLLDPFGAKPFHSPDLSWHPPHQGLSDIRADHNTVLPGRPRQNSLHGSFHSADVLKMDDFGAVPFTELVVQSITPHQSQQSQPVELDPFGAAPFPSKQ
Chain of UniProt Q9BZF3 (Q9BZF3 whole entry): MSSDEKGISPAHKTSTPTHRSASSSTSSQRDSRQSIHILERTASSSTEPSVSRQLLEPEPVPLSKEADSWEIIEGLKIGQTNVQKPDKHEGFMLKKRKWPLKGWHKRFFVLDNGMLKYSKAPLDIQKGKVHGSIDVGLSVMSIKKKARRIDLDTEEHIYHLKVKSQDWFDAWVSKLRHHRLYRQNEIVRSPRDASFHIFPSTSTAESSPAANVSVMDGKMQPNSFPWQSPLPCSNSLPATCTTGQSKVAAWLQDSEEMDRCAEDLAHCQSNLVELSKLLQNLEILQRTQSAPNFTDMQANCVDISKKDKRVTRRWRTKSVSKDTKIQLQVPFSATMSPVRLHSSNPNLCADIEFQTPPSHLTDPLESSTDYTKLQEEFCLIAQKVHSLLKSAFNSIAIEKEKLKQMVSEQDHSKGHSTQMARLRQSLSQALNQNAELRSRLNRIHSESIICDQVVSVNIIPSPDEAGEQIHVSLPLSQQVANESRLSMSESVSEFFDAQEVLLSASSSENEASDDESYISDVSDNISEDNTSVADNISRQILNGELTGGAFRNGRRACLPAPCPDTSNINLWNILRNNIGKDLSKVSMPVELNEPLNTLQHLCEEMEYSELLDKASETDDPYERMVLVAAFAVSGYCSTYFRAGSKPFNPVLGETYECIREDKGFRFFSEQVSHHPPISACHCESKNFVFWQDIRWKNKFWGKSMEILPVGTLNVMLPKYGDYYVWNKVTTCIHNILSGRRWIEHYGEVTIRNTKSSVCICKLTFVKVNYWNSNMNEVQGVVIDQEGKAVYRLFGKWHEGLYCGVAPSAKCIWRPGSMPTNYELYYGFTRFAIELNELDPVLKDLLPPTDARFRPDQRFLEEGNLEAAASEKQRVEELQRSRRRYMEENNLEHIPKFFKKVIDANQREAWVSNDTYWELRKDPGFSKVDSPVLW
Chain of UniProt O75494 (O75494 whole entry): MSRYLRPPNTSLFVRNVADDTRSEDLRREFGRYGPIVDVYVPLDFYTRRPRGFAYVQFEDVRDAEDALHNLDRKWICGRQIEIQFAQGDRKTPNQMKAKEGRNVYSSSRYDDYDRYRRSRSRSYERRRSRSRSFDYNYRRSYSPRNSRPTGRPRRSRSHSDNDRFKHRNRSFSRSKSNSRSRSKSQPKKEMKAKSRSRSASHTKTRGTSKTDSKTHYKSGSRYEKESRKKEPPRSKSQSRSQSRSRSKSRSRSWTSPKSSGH
Consider “UniProt Q2VIR3 (peptide sequence: FKNELER, peptide start residue: 69)”, for which the log2 fold change worked out at 0.555.

In the case of “UniProt P62995 (peptide sequence: SPSPYYSR, peptide start residue: 264)”, the log2 fold change worked out at 1.31. Then “QDPR (peptide sequence: EGGLLTLAGAK, peptide start residue: 128) (UniProt P09417)”, with 0.635; and “UniProt Q6A1A2 (peptide sequence: AHPFFESVTWENLHQQTPPK, peptide start residue: 338)”, with -1.74; and “UniProt Q6ICG6 (peptide sequence: KAAEPEVEVEVYRR, peptide start residue: 72)”, with -1.02. For the target “HAT1 (peptide sequence: CNTNTAIELK, peptide start residue: 27) (UniProt O14929)”, the log2 fold change was found to be 0.602. Then “EPHB3 (peptide sequence: VSDFGLSR, peptide start residue: 537) (UniProt P54753)”, with 0.918; and “GEMIN5 (peptide sequence: MLSTFKELFSEK, peptide start residue: 1352) (UniProt Q8TEQ6)”, with -1. Next, “PRDM15 (peptide sequence: VKREDLEAGGENLVR, peptide start residue: 882) (UniProt P57071)”: -1.86; “GTSE1 (peptide sequence: SIPGAAEKPK, peptide start residue: 228) (UniProt Q9NYZ3)”: 0.58; “UniProt Q9NSY1 (peptide sequence: DGVNVVEEEIKK, peptide start residue: 212)”: -4.3.

Take “PRDX6 (peptide sequence: NFDEILR, peptide start residue: 156) (UniProt P30041)”: the log2 fold change amounted to 0.443. Then “UniProt Q8NEB9 (peptide sequence: SALMPAQLFFK, peptide start residue: 614)”, with -0.384; and “PRKD2 (peptide sequence: LSSTSLASGHSVR, peptide start residue: 196) (UniProt Q9BZL6)”, with 1.18; and “MED12 (peptide sequence: NVSFNPAK, peptide start residue: 61) (UniProt Q93074)”, with 0.555. As to “UniProt Q16629 (peptide sequence: YFQSPSR, peptide start residue: 189)”, the log2 fold change was determined as 1.29. Then “EIF2AK4 (peptide sequence: DLKPVNIFLDSDDHVK, peptide start residue: 848) (UniProt Q9P2K8)”, with -1.33; and “OSBPL6 (peptide sequence: NFVFWQDIR, peptide start residue: 687) (UniProt Q9BZF3)”, with -1.81; and “KSR1 (peptide sequence: LSHDWLCYLAPEIVR, peptide start residue: 771) (UniProt Q8IVT5)”, with -0.299. Then “VIM (peptide sequence: MFGGPGTASRPSSSR, peptide start residue: 14) (UniProt P08670)”, with 0.344; and “CAD (peptide sequence: FLSSAAAVSKEHPVVISK, peptide start residue: 1110) (UniProt P27708)”, with -0.418; and “UniProt P0DMV8 (peptide sequence: LLQDFFNGR, peptide start residue: 349)”, with 0.293. Next, “TNIK (peptide sequence: KFQSFIESCLVK, peptide start residue: 261) (UniProt Q9UKE5)”: -0.632; “GALE (peptide sequence: MCEDLWR, peptide start residue: 329) (UniProt Q14376)”: 0.379; “UniProt O00567 (peptide sequence: LIAHAGSLTNLAK, peptide start residue: 308)”: 0.316. With “NEK9 (peptide sequence: TLNIFLTK, peptide start residue: 179) (UniProt Q8TD19)”, the log2 fold change was -0.436.

For “UniProt P07437 (peptide sequence: IREEYPDRIMNTFSVVPSPK, peptide start residue: 155)”, the log2 fold change was -2.5. For the target “PUS1 (peptide sequence: GYAPESVLER, peptide start residue: 307) (UniProt Q9Y606)”, the log2 fold change was -0.403. Then “UniProt O75153 (peptide sequence: VVEEPYTVR, peptide start residue: 118)”, with 0.461. Then “UniProt P61962 (peptide sequence: LMWIPDTK, peptide start residue: 74)”, with 0.374; and “OSBP (peptide sequence: TRIPYKPNYSLNLWSIMK, peptide start residue: 407) (UniProt P22059)”, with 0.573; and “HBG1 (peptide sequence: VLTSLGDAIK, peptide start residue: 68) (UniProt P69891)”, with 0.204. As for “UniProt Q13043 (peptide sequence: ATATQLLQHPFVR, peptide start residue: 270)”, the log2 fold change was -3.53. Then “UniProt P45984 (peptide sequence: DLKPSNIVVK, peptide start residue: 151)”, with -2.08. Next, “PMPCA (peptide sequence: LYLNVLNR, peptide start residue: 363) (UniProt Q10713)”: -0.407; “AP2B1 (peptide sequence: VIAAMTVGK, peptide start residue: 37) (UniProt P63010)”: 0.277; “UniProt P27448 (peptide sequence: NSIASCADEQPHIGNYR, peptide start residue: 41)”: -2.82.

For “UniProt O75494 (peptide sequence: SFDYNYR, peptide start residue: 133)”, the log2 fold change amounted to 0.608.
